# Data as given in article PMC11006913.
# Legend:
# Test in all cases: PBM; 200 nM protein, PBS
# Details in all cases: dsDNA, one strand shown
# VAX1 [1] = biological target: VAX1 (Homo sapiens, UniProt Q5SQQ9 86-172)
# VAX1 [2] = biological target: VAX1 (Homo sapiens, UniProt Q5SQQ9 86-172, T142I)
# VAX1 [3] = biological target: VAX1 (Homo sapiens, UniProt Q5SQQ9 86-172, K157R)
# NKX3-2 [4] = biological target: NKX3-2 (Homo sapiens, UniProt P78367 192-278, P234S)
# NKX3-2 [5] = biological target: NKX3-2 (Homo sapiens, UniProt P78367 192-278)
# Chain of NKX3-2 (Homo sapiens, UniProt P78367 192-278) (P78367 192-278): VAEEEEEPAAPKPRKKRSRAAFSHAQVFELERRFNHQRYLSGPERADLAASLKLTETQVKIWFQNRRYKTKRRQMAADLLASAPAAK
# Chain of VAX1 (Homo sapiens, UniProt Q5SQQ9 86-172, K157R) (Q5SQQ9 86-172 K157R): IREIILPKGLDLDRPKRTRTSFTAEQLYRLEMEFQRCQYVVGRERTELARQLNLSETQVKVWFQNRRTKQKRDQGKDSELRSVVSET
# Chain of VAX1 (Homo sapiens, UniProt Q5SQQ9 86-172) (Q5SQQ9 86-172): as the sequence (Q5SQQ9 86-172 K157R) above, with R72K counted along it
# Chain of VAX1 (Homo sapiens, UniProt Q5SQQ9 86-172, T142I) (Q5SQQ9 86-172 T142I): as the sequence (Q5SQQ9 86-172 K157R) above, with T57I, R72K counted along it
# Chain of NKX3-2 (Homo sapiens, UniProt P78367 192-278, P234S) (P78367 192-278 P234S): as the sequence (P78367 192-278) above, with P43S counted along it
Sequence,binding signal (VAX1 [1]),binding signal (VAX1 [2]),binding signal (VAX1 [3]),binding signal (NKX3-2 [4]),binding signal (NKX3-2 [5])
AATATTGG,"9.86 upbm affinity estimate (log intensity, higher = more binding, comparable within an allelic series)","9.41 upbm affinity estimate (log intensity, higher = more binding, comparable within an allelic series)","9.62 upbm affinity estimate (log intensity, higher = more binding, comparable within an allelic series)",,
CTTCATCA,"9.74 upbm affinity estimate (log intensity, higher = more binding, comparable within an allelic series)","9.33 upbm affinity estimate (log intensity, higher = more binding, comparable within an allelic series)","9.51 upbm affinity estimate (log intensity, higher = more binding, comparable within an allelic series)",,
CTCCGTGC,"6.97 upbm affinity estimate (log intensity, higher = more binding, comparable within an allelic series)","7.18 upbm affinity estimate (log intensity, higher = more binding, comparable within an allelic series)","6.81 upbm affinity estimate (log intensity, higher = more binding, comparable within an allelic series)",,
CAGCGCAC,"7.28 upbm affinity estimate (log intensity, higher = more binding, comparable within an allelic series)","7.22 upbm affinity estimate (log intensity, higher = more binding, comparable within an allelic series)","7.26 upbm affinity estimate (log intensity, higher = more binding, comparable within an allelic series)",,
CAAATCTA,"8.78 upbm affinity estimate (log intensity, higher = more binding, comparable within an allelic series)","8.51 upbm affinity estimate (log intensity, higher = more binding, comparable within an allelic series)",,,
CCTTCGCC,"7.18 upbm affinity estimate (log intensity, higher = more binding, comparable within an allelic series)","7.38 upbm affinity estimate (log intensity, higher = more binding, comparable within an allelic series)","7.16 upbm affinity estimate (log intensity, higher = more binding, comparable within an allelic series)",,
CGCGCTAG,"7.18 upbm affinity estimate (log intensity, higher = more binding, comparable within an allelic series)","7.3 upbm affinity estimate (log intensity, higher = more binding, comparable within an allelic series)","7.16 upbm affinity estimate (log intensity, higher = more binding, comparable within an allelic series)",,
GTCCCTAA,"9.58 upbm affinity estimate (log intensity, higher = more binding, comparable within an allelic series)","9.36 upbm affinity estimate (log intensity, higher = more binding, comparable within an allelic series)","9.3 upbm affinity estimate (log intensity, higher = more binding, comparable within an allelic series)",,
GCCAAGGC,"7.09 upbm affinity estimate (log intensity, higher = more binding, comparable within an allelic series)","7.33 upbm affinity estimate (log intensity, higher = more binding, comparable within an allelic series)","6.97 upbm affinity estimate (log intensity, higher = more binding, comparable within an allelic series)",,
GCTCAGCC,"6.9 upbm affinity estimate (log intensity, higher = more binding, comparable within an allelic series)","6.99 upbm affinity estimate (log intensity, higher = more binding, comparable within an allelic series)","6.88 upbm affinity estimate (log intensity, higher = more binding, comparable within an allelic series)",,
GCGGAGAC,"7.14 upbm affinity estimate (log intensity, higher = more binding, comparable within an allelic series)","7.32 upbm affinity estimate (log intensity, higher = more binding, comparable within an allelic series)","7.29 upbm affinity estimate (log intensity, higher = more binding, comparable within an allelic series)",,
AAGTAGCT,"9.67 upbm affinity estimate (log intensity, higher = more binding, comparable within an allelic series)","9.41 upbm affinity estimate (log intensity, higher = more binding, comparable within an allelic series)","9.35 upbm affinity estimate (log intensity, higher = more binding, comparable within an allelic series)","11.8 upbm affinity estimate (log intensity, higher = more binding, comparable within an allelic series)","11.9 upbm affinity estimate (log intensity, higher = more binding, comparable within an allelic series)"
CGACCCAG,"7.38 upbm affinity estimate (log intensity, higher = more binding, comparable within an allelic series)","7.45 upbm affinity estimate (log intensity, higher = more binding, comparable within an allelic series)","7.3 upbm affinity estimate (log intensity, higher = more binding, comparable within an allelic series)",,
ATATCGAA,"8.69 upbm affinity estimate (log intensity, higher = more binding, comparable within an allelic series)","8.53 upbm affinity estimate (log intensity, higher = more binding, comparable within an allelic series)",,,
TAATACCA,"10.2 upbm affinity estimate (log intensity, higher = more binding, comparable within an allelic series)","9.86 upbm affinity estimate (log intensity, higher = more binding, comparable within an allelic series)","9.87 upbm affinity estimate (log intensity, higher = more binding, comparable within an allelic series)",,
CGTCATGA,"8.84 upbm affinity estimate (log intensity, higher = more binding, comparable within an allelic series)","8.58 upbm affinity estimate (log intensity, higher = more binding, comparable within an allelic series)","8.62 upbm affinity estimate (log intensity, higher = more binding, comparable within an allelic series)",,
CAACGCGG,"7.3 upbm affinity estimate (log intensity, higher = more binding, comparable within an allelic series)","7.21 upbm affinity estimate (log intensity, higher = more binding, comparable within an allelic series)","7.43 upbm affinity estimate (log intensity, higher = more binding, comparable within an allelic series)",,
ATTTATAA,"10.7 upbm affinity estimate (log intensity, higher = more binding, comparable within an allelic series)","10.5 upbm affinity estimate (log intensity, higher = more binding, comparable within an allelic series)","10.4 upbm affinity estimate (log intensity, higher = more binding, comparable within an allelic series)",,
CCTGCAGA,"7.26 upbm affinity estimate (log intensity, higher = more binding, comparable within an allelic series)","7.33 upbm affinity estimate (log intensity, higher = more binding, comparable within an allelic series)","7.23 upbm affinity estimate (log intensity, higher = more binding, comparable within an allelic series)",,
AATATGCT,"9.71 upbm affinity estimate (log intensity, higher = more binding, comparable within an allelic series)","9.56 upbm affinity estimate (log intensity, higher = more binding, comparable within an allelic series)","9.53 upbm affinity estimate (log intensity, higher = more binding, comparable within an allelic series)",,
